Compound activity: PubChem BioAssay, National Center for Advancing Translational Sciences (NCATS)
Shown are actives, neighbours in structure and some others; about 4.4% of the full set was active somewhere.
TRHR PAM: qHTS for Small Molecule Agonists and Allosteric Enhancers of Human TRH Receptor: Primary Screen for Enhancers. TRHR cells, fluo-8 calcium fluorescence, EC20 TRH enhancement. enhancement, % at 2 µM. AID 493056, 2011. 360,000 tested, 0.66% active. Thyrotropin-releasing hormone receptor (Homo sapiens), P34981; in the data active = enhancement above about 30%
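TRHR-expressing cells loaded with fluo-8 calcium dye were read kinetically (ex 480/em 530) during compound addition, then stimulated with an EC20 of TRH (10 nM final). Enhancement of the Gq-mediated intracellular calcium response was scored.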
D1 antag: Antagonist of Human D 1 Dopamine Receptor: qHTS. D(1A) dopamine receptor (Homo sapiens), P21728. HEK293 TREx D1 cells, calcium flux, dopamine EC80; stronger effect = lower value. activity change, negative = inhibition, % at 10 µM. 360,000 tested, 3.2% active. AID 504652, 2011; in the data active = activity change below about -30%
Target sequence (P21728 whole entry, looked up): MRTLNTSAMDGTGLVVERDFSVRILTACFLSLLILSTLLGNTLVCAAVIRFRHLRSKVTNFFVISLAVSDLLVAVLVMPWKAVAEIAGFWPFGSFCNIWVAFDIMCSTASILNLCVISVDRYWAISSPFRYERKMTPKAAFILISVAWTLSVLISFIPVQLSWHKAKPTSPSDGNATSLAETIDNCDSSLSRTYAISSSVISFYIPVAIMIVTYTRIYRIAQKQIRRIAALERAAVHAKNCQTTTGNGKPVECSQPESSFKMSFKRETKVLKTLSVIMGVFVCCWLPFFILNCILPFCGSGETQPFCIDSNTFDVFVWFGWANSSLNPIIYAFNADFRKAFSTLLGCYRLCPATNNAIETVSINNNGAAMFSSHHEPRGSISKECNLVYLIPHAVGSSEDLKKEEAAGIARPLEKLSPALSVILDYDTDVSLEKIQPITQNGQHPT
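HEK293 T-REx cells expressing inducible, force-coupled D1 receptor; no-wash Ca dye, 30–90 min RT. Cmpd → 180 s read at 1 Hz → EC80 DA → 180 s read.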
D1 agonist: Allosteric Agonists of the Human D1 Dopamine Receptor: qHTS; HEK293 T-REx D1 cells, calcium flux, agonist mode; 360,000 tested, 1% active; D(1A) dopamine receptor (Homo sapiens), P21728; activation, % at 2 µM
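Inducible HEK293 T-REx D1 cells, force-coupled to calcium signalling, were plated at 4000 cells/well with tetracycline and held overnight at 30 C. After no-wash calcium dye loading, compound-evoked calcium rise over 180 s flagged agonists.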
USP1 inh: Inhibitors of USP1/UAF1: Primary Screen | Ubiquitin carboxyl-terminal hydrolase 1 (Homo sapiens), O94782 | recombinant USP1/UAF1, Ub-Rhodamine cleavage fluorescence | Potency, µM (series often up to 57.1 µM), most hits filed as inhibitors | 390,000 tested, 0.23% active | AID 743255, 2014; active = well fitted inhibition curve with a large enough effect; inconclusive = small, poorly fitted or top-dose-only effect; inactive = no such curve, though single readings can be large or run the other way; also: nearly all actives have a fitted effect of over 60% in size
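1 nM enzyme complex + cpd, 15 min RT; start with Ub-Rho 150nM final; kinetic fluorescence ex 480/em 540, 6 reads q60 s. Buffer 50mM HEPES pH 7.8, 0.5mM EDTA, 0.1 mg/ml BSA, 1mM TCEP, 0.01% Tween-20.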
D1 potentiator: Potentiators of Human D1 Dopamine Receptor: qHTS. potentiation, % at 10 µM. HEK293 TREx D1 cells, calcium flux, dopamine EC20 potentiation. D(1A) dopamine receptor (Homo sapiens), P21728. 360,000 tested, 0.036% active; in the data active = potentiation above about 30%
TRHR ag: qHTS for Small Molecule Agonists and Allosteric Enhancers of Human TRH Receptor: Primary Screen for Agonists; Thyrotropin-releasing hormone receptor (Homo sapiens), P34981; TRHR cells, calcium flux fluo-8, FDSS agonist mode; activation, % at 2 µM; 360,000 tested, 0.18% active
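TRHR-expressing cells loaded with fluo-8 calcium dye; 23 nL library compound pin-transferred, kinetic FDSS fluorescence (Ex 480/Em 530) recorded about 180 s for agonist-induced calcium release, before a 10 nM TRH EC20 addition for potentiator mode.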
A number is an active result; i = inactive; ? = inconclusive; nt = not tested or not shown; ! = not confirmed by another sample. Rule as the data show it, unless noted: active = activation above about 30%; inactive = the rest.

SMILES	TRHR PAM	D1 antag	D1 agonist	USP1 inh	D1 potentiator	TRHR ag
O=C(Cn1nc(N2CCN(c3ccccc3)CC2)ccc1=O)NCc1cccc(Cl)c1	i	i	i	?	i	i
CCCCNC(=S)Nc1ccc(F)cc1	i	i	i	i	i	i
Cc1cc(C)n(-c2ccc(C(=O)Nc3cc(S(=O)(=O)N(C)C)ccc3Cl)cc2)n1	i	-30	i	i	i	i
O=C(NCc1ccccc1)c1c2c(nc3ccccc13)C(=O)N(C1CCCCC1)C2	i	i	i	i	i	i
Cc1[nH]c2ccccc2c1NC(=O)CN1CCN(c2cccc(C(F)(F)F)c2)CC1	i	i	i	i	i	i
CCOc1ccccc1C(=O)N(Cc1cccs1)c1ccc(Cl)cc1	i	i	i	i	i	i
CCC(=O)NC(c1cccs1)c1cc(Br)c2cccnc2c1O (configuration not stated)	i	i	i	nt	i	i
O=C(c1ccccc1)c1ccc2c(c1)OCCOCCOCCO2	i	i	i	i	i	i
O=C(Nc1cc(Cl)ccc1N1CCOCC1)c1ccc(N2CCCCC2)c([N+](=O)[O-])c1	nt	nt	nt	i	nt	nt
CC(C)N(C(=O)NC(=O)Nc1ccc(S(=O)(=O)N2CCCC2)cc1)S(C)(=O)=O	i	i	i	i	i	i
COc1ccc(-n2ncc(C(C)NS(=O)(=O)c3cccs3)c2C)cc1 (configuration not stated)	31	i	i	i	i	i
COc1ccc(OC)c(-c2cc(C(=O)Nc3c(C)nn(Cc4ccccc4)c3C)no2)c1	i	-44	i	i	i	i
CC(=O)Nc1nonc1NC(=O)CSC1=NCCS1	31	i	i	i	i	i
CCCNc1c(NS(=O)(=O)c2ccc(Cl)s2)c(=O)oc2ccccc12	i	i	i	i	i	i
S=c1[nH]c(-c2ccc(Br)cc2)cn1CCc1ccccc1	i	-90	i	i	i	i
COc1ccc2c(c1)[nH]c1c(=O)n(CCCN3CCOCC3)cnc12	i	-31	i	i	i	i
OCCN1CCOCCOc2ccccc2OCCOCC1	i	i	i	i	i	i
O=C(c1ccccc1)[C@@H]1[C@@H](C(=O)c2ccc(F)cc2)[C@@]2(C(=O)Nc3ccccc32)[C@H]2c3ccccc3C=CN12	i	i	i	28µM	i	i
CC(=O)Nc1ccc(NC(=O)c2ccc3c(c2)N(Cc2cccc(Cl)c2)C(=O)c2ccccc2S3=O)cc1 (configuration not stated)	i	i	i	i	i	i
CCC(=O)N1CCc2cc(S(=O)(=O)NC(Cc3ccccc3)C(=O)NCc3cccc(OC)c3)ccc21 (configuration not stated)	i	i	i	i	i	i
O=C(CCCC(=O)OCC(=O)c1cccs1)Nc1ccc(F)cc1	i	i	i	i	i	i
O=C(COc1ccc(F)cc1)Nc1ccc(C(=O)OCc2cc(=O)n3nc(C4CC4)sc3n2)cc1	i	i	i	?	i	i
Cc1cc(OCC(=O)Nc2ccc(S(=O)(=O)N3CCN(C)CC3)cc2)ccc1Br	i	-71.8	32.7	i	i	i
O=[S+]([O-])(c1ccc2c(c1)OCCO2)N1CCN([S+](=O)([O-])c2ccc(F)cc2Br)CC1	i	i	i	nt	i	i
O=C(c1ccccc1)c1ccc2c(c1)OCCCO2	i	-40	i	i	i	i
SMILES	TRHR PAM	D1 antag	D1 agonist	USP1 inh	D1 potentiator	TRHR ag
Cc1c(CC(=O)N2CCCCC2)c(=O)oc2cc3occ(C(C)(C)C)c3cc12	i	i	i	i	i	i
COC(=O)c1[nH]c2ccc(Br)cc2c1NC(=O)CN1CCCCC1CCO (configuration not stated)	i	-41	i	i	i	i
O=C(NCc1ccccc1Cl)c1ccc2oc(=O)n(Cc3ccccc3)c2c1	i	-32.7	i	i	i	i
O=S(=O)(c1ccc2c(c1)OCCO2)N1CCN(c2ncnc3sccc23)CC1	i	-32	i	i	i	i
COc1ccc(C(=O)Nc2ccc(NC(=O)c3ccco3)cc2)cc1	39	i	i	i	i	i
O=C(CSc1nnc(Cc2cc(=O)[nH]c(=O)[nH]2)n1-c1ccccc1)N1CCCCC1	i	i	i	i	i	i
Cc1ccc(C)c(CN2CCC(CNC(=O)Nc3ccc(Br)cc3F)CC2)c1	i	i	i	i	i	i
Cc1c(C(=O)NCCSCc2c(Cl)cccc2Cl)cccc1[N+](=O)[O-]	i	-32	44	i	i	i
Cc1ccc(OCC(=O)NCC(=O)OCc2cc(=O)n3nc(C(C)C)sc3n2)cc1	i	i	i	i	i	i
CC(=O)N1CCc2cc(Br)cc(S(=O)(=O)N3CCN(c4cccc(C)c4)C(C)C3)c21 (configuration not stated)	i	i	i	i	i	i
Cc1ccc(NC(=O)c2ccc(NC(=O)N3CCSc4ncccc43)cc2)cc1Cl	i	i	i	?	i	i
O=C(Cn1cc(CNC(=O)c2ccccc2)nn1)Nc1cc(C(F)(F)F)ccc1Cl	i	i	i	nt	i	i
Clc1ccc(Nc2nc(-c3ccncc3)cs2)cc1	nt	nt	nt	i	nt	nt
COc1ccc(NC(=O)Cn2c(=O)oc3cc(S(=O)(=O)N4CCCC4)ccc32)cc1	i	i	i	i	i	i
Cc1ccc2c(c1)N(C(=O)N1CCC(C(=O)Nc3cccc(F)c3)CC1)CCO2	i	i	i	i	i	i
COc1cccc(CN2C(=O)c3ccccc3Sc3ccc(C(=O)NCCc4ccc(C)cc4)cc32)c1	i	i	i	?	i	i
CCCOc1ccc(N2C(=O)CC(NCc3ccncc3)C2=O)cc1 (configuration not stated)	i	-59	i	i	i	i
Cc1ccc(/C=C/c2onc(C)c2S(=O)(=O)N2CCC(C(=O)Nc3ccc(OC(F)(F)F)cc3)CC2)cc1	i	-67.5	i	i	i	i
CCOCCc1nn2c(=O)cc(COC(=O)c3ccccc3OC)nc2s1	i	-31.5	i	i	i	i
Cc1ccccc1CN1CCCN(CC(=O)Nc2c(C)cccc2C)S1(=O)=O	i	i	i	i	i	i
Cc1cccc(CC(=O)NC2CCN(C)CC2)c1	40	i	i	i	i	i
O=C(O)COc1ccc(C(=O)c2ccccc2)cc1	i	-30	i	i	i	i
COc1cccc(/C=N/N2C(=O)CSC2=S)c1O	i	i	i	i	i	i
Cc1c(C(=O)OCCOc2ccccc2)[nH]c2c1C(=O)CC(c1ccccc1Cl)C2 (configuration not stated)	i	i	i	i	i	i
